# From the supplement of paper PMC8728848
# Many of the other results were omitted from the sample, so the strongest signals are more common in it than they were.
# B1: SpnanA (Streptococcus pneumoniae), P62575 (protein)
# chain: MVIEKEDVETNASNGQRVDLSSELDKLKKLENATVHMEFKPDAKAPAFYNLFSVSSATKKDEYFTMAVYNNTATLEGRGSDGKQFYNNYNDAPLKVKPGQWNSVTFTVEKPTAELPKGRVRLYVNGVLSRTSLRSGNFIKDMPDVTHVQIGATKRANNTVWGSNLQIRNLTVYNRALTPEEVQKRS
# B2: AFL (Aspergillus fumigatus), Q4WW81 (protein)
# chain: STPGAQQVLFRTGIAAVNLTNHLRVYFQDVYGSIRESLYEGSWANGTEKNVIGNAKLGSPVAATSKELKHIRVYTLTEGNTLQEFAYDSGTGWYNGGLGGAKFQVAPYSRIAAVFLAGTDALQLRIYAQKPDNTIQEYMWNGDGWKEGTNLGGALPGTGIGATSFRYTDYNGPSIRIWFQTDDLKLVQRAYDPHKGWYPDLVTIFDRAPPRTAIAATSFGAGNSSIYMRIYFVNSDNTIWQVCWDHGKGYHDKGTITPVIQGSEVAIISWGSFANNGPDLRLYFQNGTYISAVSEWVWNRAHGSQLGRSALPPA
# Experiments:
# Assay in all cases: glycan array binding signal (z-score within array); higher = stronger binding
# Details in all cases: glycan notation: IUPAC condensed, linker removed
# [1] = molecular target: Neu5Ac(a2-3)[Neu5Ac(a2-6)]GalNAc
# How it was run: (§1)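 Glycan array binding is given as a within-array Z-score, which can be read as non-binding when negative. The arrays, 3228 of them, came from the Consortium for Functional Glycomics database and were retained only where the protein sequence was available. Z-scores were averaged across arrays of the same protein sequence at different concentrations or buffers and across linkers.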
# [2] = molecular target: Neu5Ac(a2-6)GalNAc(b1-4)GlcNAc6S
# How it was run: as §1
# [3] = molecular target: Neu5Ac9Ac(a2-3)Gal(b1-4)GlcNAc
# How it was run: as §1
# [4] = molecular target: Fuc(a1-2)Gal(b1-3)GlcNAc(b1-2)Man(a1-3)[Fuc(a1-2)Gal(b1-3)GlcNAc(b1-2)Man(a1-6)]Man(b1-4)GlcNAc(b1-4)GlcNAc
# How it was run: as §1
# Fuc(a1-2)Gal(b1-4)Glc6S = molecular target: Fuc(a1-2)Gal(b1-4)Glc6S
# How it was run: as §1
# Fuc(a1-2)Gal(b1-4)GlcNAc = molecular target: Fuc(a1-2)Gal(b1-4)GlcNAc
# How it was run: as §1
# [5] = molecular target: Fuc(a1-2)Gal(b1-4)GlcNAc6S
# How it was run: as §1
# [6] = molecular target: Fuc(a1-2)Gal(b1-4)[Fuc(a1-3)]GlcNAc
# How it was run: as §1
# [7] = molecular target: Fuc(a1-2)Gal(b1-4)[Fuc(a1-3)]GlcNAc(b1-3)Gal(b1-4)[Fuc(a1-3)]GlcNAc
# How it was run: as §1
# [8] = molecular target: Fuc(a1-2)Gal(b1-4)[Fuc(a1-3)]GlcNAc(b1-3)Gal(b1-4)[Fuc(a1-3)]GlcNAc(b1-3)Gal(b1-4)[Fuc(a1-3)]GlcNAc
# How it was run: as §1
# Fuc(a1-2)Gal6S(b1-4)Glc = molecular target: Fuc(a1-2)Gal6S(b1-4)Glc
# How it was run: as §1
# [9] = molecular target: Fuc(a1-2)[Gal(a1-3)]Gal(b1-4)Glc
# How it was run: as §1
# [10] = molecular target: Fuc(a1-2)[GalNAc(a1-3)]Gal
# How it was run: as §1
# [11] = molecular target: Fuc(a1-2)[GalNAc(a1-3)]Gal(b1-3)GlcNAc(b1-2)Man(a1-3)[Fuc(a1-2)[GalNAc(a1-3)]Gal(b1-3)GlcNAc(b1-2)Man(a1-6)]Man(b1-4)GlcNAc(b1-4)GlcNAc
# How it was run: as §1
# Fuc(a1-3)GlcNAc = molecular target: Fuc(a1-3)GlcNAc
# How it was run: as §1
# [12] = molecular target: Fuc(a1-3)[Gal3S(b1-4)]GlcNAc
# How it was run: as §1
# Fuc(a1-4)GlcNAc = molecular target: Fuc(a1-4)GlcNAc
# How it was run: as §1
# Gal(a1-3)Gal(b1-3)GlcNAc = molecular target: Gal(a1-3)Gal(b1-3)GlcNAc
# How it was run: as §1
# [13] = molecular target: Gal(a1-3)Gal(b1-4)[Fuc(a1-3)]GlcNAc(b1-2)Man(a1-3)[Gal(a1-3)Gal(b1-4)[Fuc(a1-3)]GlcNAc(b1-2)Man(a1-6)]Man(b1-4)GlcNAc(b1-4)GlcNAc
# How it was run: as §1
# [14] = molecular target: Gal(a1-3)[Gal(a1-4)]Gal(b1-4)GlcNAc
# How it was run: as §1
# Gal(a1-4)GlcNAc = molecular target: Gal(a1-4)GlcNAc
# How it was run: as §1
# Gal(b1-3)GalNAc = molecular target: Gal(b1-3)GalNAc
# How it was run: as §1
# Gal(b1-4)Glc = molecular target: Gal(b1-4)Glc
# How it was run: as §1
# [15] = molecular target: Gal(b1-4)GlcNAc(b1-2)[Gal(b1-4)GlcNAc(b1-6)]Man(a1-6)[Gal(b1-4)GlcNAc(b1-2)Man(a1-3)]Man(b1-4)GlcNAc(b1-4)GlcNAc
# How it was run: as §1
# [16] = molecular target: Gal(b1-4)GlcNAc(b1-3)Gal(b1-4)Glc
# How it was run: as §1
# [17] = molecular target: Gal(b1-4)GlcNAc(b1-3)GalNAc
# How it was run: as §1
# [18] = molecular target: Gal(b1-4)GlcNAc(b1-3)[Gal(b1-4)GlcNAc(b1-6)]GalNAc
# How it was run: as §1
# Gal3S(b1-3)GalNAc = molecular target: Gal3S(b1-3)GalNAc
# How it was run: as §1
# [19] = molecular target: Gal3S(b1-4)[Fuc(a1-3)]Glc
# How it was run: as §1
# Gal3S6S(b1-4)GlcNAc6S = molecular target: Gal3S6S(b1-4)GlcNAc6S
# How it was run: as §1
# Gal6S(b1-3)GlcNAc6S = molecular target: Gal6S(b1-3)GlcNAc6S
# How it was run: as §1
# GalNAc(a1-3)Gal = molecular target: GalNAc(a1-3)Gal
# How it was run: as §1
# [20] = molecular target: GalNAc(a1-3)GalNAc(a1-3)Gal(a1-4)Gal(b1-4)GlcNAc
# How it was run: as §1
# [21] = molecular target: GalNAc(a1-3)GalNAc(b1-3)Gal(a1-4)Gal(b1-4)GlcNAc
# How it was run: as §1
# GlcA(b1-3)GlcNAc = molecular target: GlcA(b1-3)GlcNAc
# How it was run: as §1
# [22] = molecular target: GlcNAc(a1-4)Gal(b1-3)GlcNAc
# How it was run: as §1
# [23] = molecular target: GlcNAc(a1-4)Gal(b1-4)GalNAc
# How it was run: as §1
# Kdn(a2-3)Gal(b1-4)GlcNAc = molecular target: Kdn(a2-3)Gal(b1-4)GlcNAc
# How it was run: as §1
# [24] = molecular target: Man(a1-2)Man(a1-6)[Man(a1-3)]Man(a1-6)[Man(a1-2)Man(a1-2)Man(a1-3)]Man(b1-4)GlcNAc(b1-4)GlcNAc
# How it was run: as §1
# [25] = molecular target: Neu5Ac(a2-3)Gal(b1-3)GalNAc
# How it was run: as §1
# [26] = molecular target: Neu5Ac(a2-3)Gal(b1-3)GalNAc(b1-4)[Neu5Ac(a2-8)Neu5Ac(a2-3)]Gal(b1-4)Glc
# How it was run: as §1
# [27] = molecular target: Neu5Ac(a2-6)Gal(b1-3)GlcNAc(b1-3)[Gal(b1-4)GlcNAc(b1-6)]Gal(b1-4)Glc
# How it was run: as §1
# Neu5Ac(a2-6)GalNAc = molecular target: Neu5Ac(a2-6)GalNAc
# How it was run: as §1
# [28] = molecular target: Neu5Ac(b2-6)Gal(b1-4)GlcNAc
# How it was run: as §1
binder,measurement,setting,value
B1,glycan array binding signal (z-score),[1],2.61
same,glycan array binding signal (z-score),[2],-0.062
same,glycan array binding signal (z-score),[3],-0.089
B2,glycan array binding signal (z-score),[4],-0.22
same,glycan array binding signal (z-score),Fuc(a1-2)Gal(b1-4)Glc6S,3.64
same,glycan array binding signal (z-score),Fuc(a1-2)Gal(b1-4)GlcNAc,2.94
same,glycan array binding signal (z-score),[5],3.17
same,glycan array binding signal (z-score),[6],4.58
same,glycan array binding signal (z-score),[7],3.88
same,glycan array binding signal (z-score),[8],4.31
same,glycan array binding signal (z-score),Fuc(a1-2)Gal6S(b1-4)Glc,3.41
same,glycan array binding signal (z-score),[9],-0.359
same,glycan array binding signal (z-score),[10],1.73
same,glycan array binding signal (z-score),[11],-0.374
same,glycan array binding signal (z-score),Fuc(a1-3)GlcNAc,3.8
same,glycan array binding signal (z-score),[12],0.994
same,glycan array binding signal (z-score),Fuc(a1-4)GlcNAc,3.56
same,glycan array binding signal (z-score),Gal(a1-3)Gal(b1-3)GlcNAc,-0.384
same,glycan array binding signal (z-score),[13],-0.087
same,glycan array binding signal (z-score),[14],-0.382
same,glycan array binding signal (z-score),Gal(a1-4)GlcNAc,-0.385
same,glycan array binding signal (z-score),Gal(b1-3)GalNAc,-0.383
same,glycan array binding signal (z-score),Gal(b1-4)Glc,-0.383
same,glycan array binding signal (z-score),[15],-0.356
same,glycan array binding signal (z-score),[16],-0.386
same,glycan array binding signal (z-score),[17],-0.386
same,glycan array binding signal (z-score),[18],-0.382
same,glycan array binding signal (z-score),Gal3S(b1-3)GalNAc,-0.387
same,glycan array binding signal (z-score),[19],0.328
same,glycan array binding signal (z-score),Gal3S6S(b1-4)GlcNAc6S,-0.381
same,glycan array binding signal (z-score),Gal6S(b1-3)GlcNAc6S,-0.385
same,glycan array binding signal (z-score),GalNAc(a1-3)Gal,-0.386
same,glycan array binding signal (z-score),[20],-0.4
same,glycan array binding signal (z-score),[21],-0.377
same,glycan array binding signal (z-score),GlcA(b1-3)GlcNAc,-0.361
same,glycan array binding signal (z-score),[22],-0.377
same,glycan array binding signal (z-score),[23],-0.384
same,glycan array binding signal (z-score),Kdn(a2-3)Gal(b1-4)GlcNAc,-0.381
same,glycan array binding signal (z-score),[24],-0.376
same,glycan array binding signal (z-score),[25],-0.385
same,glycan array binding signal (z-score),[26],-0.382
same,glycan array binding signal (z-score),[27],-0.383
same,glycan array binding signal (z-score),Neu5Ac(a2-6)GalNAc,-0.383
same,glycan array binding signal (z-score),[28],-0.388
